Where “and” joins values, the source holds several entries; their conditions need not be identical. Equal entries are not always repeated. Records with an inconclusive call do not appear. Calls of active or inactive are those of the source. Unless noted, calls follow the shape of the dose curve; as a rule, active = well fitted curve in the direction sought with a large enough effect in the repeat runs; inconclusive = weak or mixed curves; inactive = no such curve, though single readings can be large; an effect the other way counts as inactive or inconclusive.
Legend:
[1] = qHTS assay to identify small molecule agonists of the NFkB signaling pathway (AID 1159509; active = well fitted curve in the direction sought with a large enough effect in the signal ratio in the repeat runs, not every such curve was filed as active; the % refers to the signal ratio; also: series mostly up to about 61 µM)
Method in brief: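 Pathway activation was measured in ME-180 cells stably expressing beta-lactamase under NF-kB response element control. Substrate cleavage was read as the 460/530 nm emission shift after 5 hr compound incubation.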

[2] = qHTS assay to identify small molecule agonists of the NFkB signaling pathway - cell viability counter screen (AID 1159515; calls by dose curve; also: series mostly up to about 61 µM; nearly all actives have a fitted effect of over 55% in size)
Method in brief: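 Read by CellTiter-Glo luminescence (30 min, room temperature) in the wells also used for the beta-lactamase FRET read. ME-180 NFkB-bla cells at 2,000 per well were plated overnight, then exposed to compound for 5 hr at 37 C.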

[3] = qHTS assay to identify small molecule agonists of the endoplasmic reticulum stress response signaling pathway - cell viability counter screen (AID 1159517; calls by dose curve; also: series mostly up to about 61 µM; nearly all actives have a fitted effect of over 50% in size)
Method in brief: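 ESRE-bla HeLa cells (1,500/well) were plated overnight at 37 C and exposed to compounds for 5 hr. After the 2 hr beta-lactamase substrate read, CellTiter-Glo went into the same wells, and luminescence was read after 30 min at room temperature.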

[4] = qHTS assay to identify small molecule antagonists of the retinoid-related orphan receptor gamma (ROR-gamma) signaling pathway - cell viability counter screen (AID 1159520); also: nearly all actives have a fitted effect of over 50% in size
Method in brief: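 Cytotoxicity was read from cellular ATP (CellTiter-Glo luminescence) after 16 hr at 37 C with 1 uM doxycycline induction. The inducer was added 2 hr after compound transfer to Tet-on ROR gamma CHO cells.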

[5] = target: Nuclear receptor ROR-gamma (Homo sapiens) (UniProt P51449); assay: qHTS assay to identify small molecule antagonists of the retinoid-related orphan receptor gamma (ROR-gamma) signaling pathway (AID 1159521; also: nearly all actives have a fitted effect of over 50% in size; also: potency is read from the fitted curve at half-maximal effect)
Method in brief: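 Antagonist read-out: drop in luminescence (ONE-Glo) from an RORE-LUC reporter in CHO cells with doxycycline-inducible ROR-gamma; 2 hr compound pretreatment, 1 uM doxycycline, 16 hr incubation at 37 C.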

[6] = qHTS assay to identify small molecule agonists of the AP-1 signaling pathway - cell viability counter screen (AID 1159525; calls by dose curve; also: nearly all actives have a fitted effect of over 55% in size)
Method in brief: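 Intracellular ATP by Cell Titer Glo luminescence (30 min, RT) in the same ME-180 AP-1-bla wells after the 5 h compound exposure at 37 °C. Normalised to tetra n-octyl ammonium bromide and DMSO controls.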

[7] = qHTS assay to identify small molecule agonists of the AP-1 signaling pathway (AID 1159526; calls by dose curve)
[8] = target: Retinoic acid receptor RXR-alpha (Homo sapiens) (UniProt P19793); assay: qHTS assay to identify small molecule agonists of the RXR signaling pathway (AID 1159527; calls by dose curve; also: nearly all actives have a fitted effect of over 35% in size)
Chain of Retinoic acid receptor RXR-alpha (Homo sapiens) (P19793 whole entry, looked up): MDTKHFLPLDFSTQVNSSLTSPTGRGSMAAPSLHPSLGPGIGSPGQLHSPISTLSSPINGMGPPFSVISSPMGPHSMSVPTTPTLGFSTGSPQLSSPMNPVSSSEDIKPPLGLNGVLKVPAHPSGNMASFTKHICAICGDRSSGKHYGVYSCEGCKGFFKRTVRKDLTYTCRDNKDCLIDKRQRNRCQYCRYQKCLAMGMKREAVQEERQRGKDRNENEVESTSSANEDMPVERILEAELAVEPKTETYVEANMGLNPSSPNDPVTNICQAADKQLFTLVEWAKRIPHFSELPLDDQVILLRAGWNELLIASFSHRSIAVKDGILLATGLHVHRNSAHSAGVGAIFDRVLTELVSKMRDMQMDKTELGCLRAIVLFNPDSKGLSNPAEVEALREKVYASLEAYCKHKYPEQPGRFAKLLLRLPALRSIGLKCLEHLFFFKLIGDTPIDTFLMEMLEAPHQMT
Method in brief: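 Agonist-mode beta-lactamase reporter assay: HEK 293T RXR-alpha-UAS-bla cells treated 16 hr at 37 C with compounds, 9-cis retinoic acid as positive control. LiveBLAzer FRET substrate, 405 nm excitation, 460/530 nm emission.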

[9] = qHTS assay to identify small molecule agonists of the RXR signaling pathway - cell viability counter screen (AID 1159529); also: nearly all actives have a fitted effect of over 50% in size; also: potency is read from the fitted curve at half-maximal effect
Method in brief: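 CellTiter-Glo luminescence gave viability in the wells also read for beta-lactamase. Cells (RXR-alpha-UAS-bla HEK 293T, 2% charcoal-stripped FBS medium) had 5 hr plating, then 16 hr compound exposure at 37 C; tetraoctyl ammonium bromide served as positive control.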

[10] = qHTS assay to identify small molecule antagonists of the retinoid acid receptor (RAR) signaling pathway - cell viability counter screen (AID 1159551); also: nearly all actives have a fitted effect of over 35% in size; also: potency is read from the fitted curve at half-maximal effect
Method in brief: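 Cytotoxicity counter screen: ATP content quantified by CellTiter-Glo luminescence in C3RL4 cells treated 6 hr at 37 C with compound and retinol (1 uM final). Cells plated at 1,000/well and cultured overnight before dosing.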

[11] = qHTS assay to identify small molecule antagonists of the retinoic acid receptor (RAR) signaling pathway (AID 1159552; also: nearly all actives have a fitted effect of over 50% in size; also: potency is read from the fitted curve at half-maximal effect)
Method in brief: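 Luminescent RARE reporter read-out in C3RL4 cells: 6 hr co-treatment at 37 C of test compounds with retinol at 1 uM final. Cells plated overnight beforehand; luciferase reagent incubated 30 min at room temperature before reading.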

[12] = qHTS assay to identify small molecule agonists of the retinoic acid receptor (RAR) signaling pathway (AID 1159553); also: potency is read from the fitted curve at half-maximal effect
Method in brief: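 Luminescence was measured 30 min after luciferase reagent addition at room temperature. Before that, C3RL4 reporter cells (1,000 per well, plated overnight) were treated with compound for 6 hr at 37 C and 5% CO2.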

[13] = qHTS assay to identify small molecule antagonists of the estrogen related receptor (ERR) signaling pathway from Tox21 library - cell viability counter screen (AID 1224834); also: nearly all actives have a fitted effect of over 30% in size; also: potency is read from the fitted curve at half-maximal effect
Method in brief: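 CellTiter-Fluor fluorescence, read after 30 min at 37 C, measures viability of ERR cells. Cells plated at 2,000/well and incubated 6 h before pin-tool compound addition, then exposed 17.5 hours at 37 C.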

[14] = qHTS assay to identify small molecule agonists of the endoplasmic reticulum stress response signaling pathway (AID 1159516; active = well fitted activation curve with a large enough effect in the signal ratio in the repeat runs, not every such curve was filed as active; the % refers to the signal ratio)
Method in brief: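 Ratiometric FRET readout (405 nm excitation; 460 and 530 nm emission) of a beta-lactamase gene driven by the ER stress response element, after 2 hr substrate loading. HeLa ESRE-bla cells were seeded overnight and treated with compounds for only 5 hr at 37 C.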

[15] = qHTS assay to identify small molecule agonists of the estrogen related receptor (ERR) signaling pathway (AID 1224820)
Method in brief: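 An ERR cell line provided by NTP was seeded at 2,000 cells per well and allowed to settle for 6 h before compounds in DMSO were added. After 18 h at 37 C, luciferase activity was measured by One-Glo luminescence.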

[16] = system: estrogen-related receptor alpha (ERRalpha) with PGC-1alpha coactivator, human; assay: qHTS assay to identify small molecule antagonists of the estrogen related receptor signaling pathway with the pleiotropic PPARgamma coactivator (PGC) (AID 1224821; calls by dose curve)
Method in brief: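 A PGC/ERR cell line supplied by NTP is seeded, allowed 6 h at 37 C, and treated with test compounds in DMSO for 18 h. Signal is then measured as luciferase luminescence using One-Glo.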

[17] = qHTS assay to identify small molecule agonists of the estrogen related receptor signaling pathway with the pleiotropic PPARgamma coactivator (PGC) (AID 1224823)
Method in brief: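 Compounds dissolved in DMSO are added by pin tool to PGC/ERR cells that have settled for 6 h, and incubation continues 18 h at 37 C. Reporter output is measured as One-Glo luminescence.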

Measured: Potency

C=C(C)C(=O)OCC(CC)(COC(=O)C(=C)C)COC(=O)C(=C)C
not listed: [14] | [15] | [16] | [17]
inactive: all other assays above

CCCCCCOC(C)=O
not listed: [5] | [11] | [12] | [15] | [16] | [17]
inactive: all other assays above

CCCCCCCCCC(=O)O
not listed: [8] | [10] | [15] | [16] | [17]
inactive: all other assays above

CC1=C(/C=C/C(C)=C/C=C/C(C)=C/CO)C(C)(C)CCC1
active: [12] 13.9 µM and 32.3 µM
not listed: [5] | [8] | [10] | [15] | [16] | [17]
inactive: all other assays above

Cc1cc(O)c2c(c1)C(=O)c1cc(O)cc(O)c1C2=O
active: [12] 9.47 µM | [13] 27.3 µM
not listed: [4] | [7]
inactive: all other assays above

CC(C)(C)C(=O)C1C(=O)c2ccccc2C1=O
active: [5] 17.1 µM and 30.6 µM | [13] 60.5 µM and 43.3 µM
not listed: [4] | [15] | [16] | [17]
inactive: all other assays above

COCC(C)O (stereo not given)
not listed: [5] | [10] | [11] | [12] | [15] | [16] | [17]
inactive: all other assays above

OC1CCCC1
not listed: [10] | [14] | [15] | [16] | [17]
inactive: all other assays above

C=C1CC[C@H](O)CC1=C/C=C1\CCC[C@]2(C)[C@@H]([C@H](C)/C=C/[C@H](C)C(C)C)CC[C@@H]12
active: [9] 24.5 µM | [12] 61.1 µM
inactive: [1] | [2] | [14] | [3] | [6] | [11]

O=[N+]([O-])c1cc(N(CCO)CCO)ccc1NCCO
active: [10] 48.5 µM and 48.6 µM | [11] 30.6 µM | [13] 48.5 µM
not listed: [4] | [5] | [15] | [16] | [17]
inactive: all other assays above

CN(C)c1ccc(C(=N)c2ccc(N(C)C)cc2)cc1
inactive: [1] | [2] | [14] | [3] | [6] | [7] | [9] | [11]
active: [5] 21.4 µM and 20.9 µM | [12] 41.6 µM | [13] 24 µM and 20.9 µM

CC1CC(OC(=O)c2ccccc2O)CC(C)(C)C1 (stereo not given)
not listed: [7] | [10] | [15] | [16] | [17]
inactive: all other assays above

From PubChem BioAssay (Tox21)
